Most compounds without a hit are left out; they make up all but 4.8% or so of the library.
SMARCA2 act: increases SMARCA2 function in MMTV reporter cells | AID 652017 | 370,000 compounds, 1% hits | activation, % at 9.1 µM | MG213 cells, MMTV-luciferase reporter, dexamethasone, overnight; in the data active means activation above about 7.8%;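 further: 0% = vehicle wells and 100% = reference activator wells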
hcDAF-12 act: activates DAF-12 receptor from parasite H. contortus; HEK293 hcDAF-12 lit1-tk-luc reporter, luminescence; 0% DMSO, 100% Δ7-dafachronic acid; activation, % at 6.8 µM; 370,000 compounds, 1.4% hits; AID 652067;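 active means activation above the mean of all tested compounds plus 3 SD, cut at about 5.5% in these data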;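 further: 100% = response to 3 µM Δ7-dafachronic acid high control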
ssDAF-12 act: activators of S. stercoralis DAF-12 nuclear receptor | AID 652126 | HEK293 ssDAF-12/GRIP1 lit1-tk-luc reporter, luminescence; % of 3 µM dafachronic acid response | activation, % at 6.8 µM | 370,000 compounds, 1% hits;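 active means activation above the mean over all tested compounds plus 3 SD, cut at about 0.9% in these data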;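 further: 0% = DMSO-only wells and 100% = 3 µM delta7-dafachronic acid wells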
DAX1 inh-1: inhibitors of DAX1 repression of SF-1 activated StAR promoter; HEK293T StAR-luciferase reporter, SF-1/DAX-1 repression relief; inhibition, % at 6.8 µM; 370,000 compounds, 1.1% hits;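 active means inhibition above the mean over all tested compounds plus 3 SD, cut at about 3.6% in these data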;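 further: 0% = DAX-1 cells with DMSO and 100% = cells lacking DAX-1 with DMSO; higher inhibition means more luminescence from relief of DAX-1 repression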
DAX1 inh-2: inhibits human nuclear receptor DAX1; HEK293 Gal4-DAX1 luciferase reporter, luminescence; inhibition, % at 6.75 µM; 340,000 compounds, 0.99% hits;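 active means inhibition above the mean over all tested compounds plus 3 SD, cut at about 4.2% in these data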;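 further: 0% = DAX1-transfected cells with DMSO and 100% = empty-vector control cells with DMSO; inhibition shows as a rise in luminescence from relieved DAX1 repression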
Target sequence (P51843 207-470 limits assumed): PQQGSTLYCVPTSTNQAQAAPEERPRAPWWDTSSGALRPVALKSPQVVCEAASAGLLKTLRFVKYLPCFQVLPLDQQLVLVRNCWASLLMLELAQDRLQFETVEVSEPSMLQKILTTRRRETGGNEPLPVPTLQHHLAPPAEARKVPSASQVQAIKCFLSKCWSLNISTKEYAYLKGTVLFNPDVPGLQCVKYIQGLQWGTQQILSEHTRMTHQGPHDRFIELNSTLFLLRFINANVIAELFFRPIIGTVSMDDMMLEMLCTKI
hgDAF-12 ag: activates the H. glycines DAF-12 receptor ligand-binding domain. activation, % at 6.8 µM. 370,000 compounds, 1.8% hits. HEK293 GAL4-hgDAF12 UAS-luciferase reporter, agonist luminescence; normalized to butyrate control. AID 687014;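 active means activation above a cutoff set at the mean of all screened compounds plus 3 SD, cut at about 10% in these data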;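 further: 0% = DMSO wells and 100% = sodium butyrate wells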
* = called active by the depositor; · = not tested or not shown.

SMILES | SMARCA2 act | hcDAF-12 act | ssDAF-12 act | DAX1 inh-1 | DAX1 inh-2 | hgDAF-12 ag
O=C(O)C(c1ccccc1)c1ccccc1 | -3 | 2 | 0 | 1 | 1 | 1
O=C(NNC(=O)c1ccccc1O)c1ccc(Br)cc1 | 5 | -1 | -1 | 0 | 7.4* | 5
CC(/C=N/NC(=O)c1n[nH]c2c1CCC2)=C\c1ccccc1 | 5 | 3 | 0 | 4 | 0 | 2
O=[N+]([O-])c1cc2c(cc1CN1CCN(CCOCCO)CC1)OCO2 | -2 | -1 | -1 | 0 | 4.4* | -1
S=C1NCCN1c1ccc(Cl)cc1 | -3 | -1 | -1 | -1 | · | 1
Cn1cccc1C(=O)C(=O)Nc1ccccc1C(F)(F)F | 3 | 0 | -1 | 2 | 4.4* | 4
Cc1cc2nc(-c3ccc(SCc4ccc(C(=O)O)cc4)nc3)[nH]c2cc1C | -1 | 0 | -1 | 2 | 2 | 12*
COc1ccccc1Cc1c(-c2ccc(F)cc2)nc2ccc(Br)cn12 | 3 | 3 | 1.3* | 0 | · | 8
C=CCNC(=S)NNc1nc2c(c(=O)[nH]1)C1(CCCCC1)Cc1ccccc1-2 | 1 | -1 | -1 | 1 | 4.4* | 2
COc1ccc(-c2nc3ccccc3o2)cc1OC | 5 | 4 | -1 | 1 | 0 | 8
CC(=O)N1CCc2cc(NC(=O)c3ccc(C)cc3)ccc21 | 2 | 2 | -1 | 2 | -1 | 11*
O=C(O)c1ccc(Nc2nc(-c3ccc([N+](=O)[O-])cc3)nc3ccccc23)cc1 | 0 | 5.6* | -1 | 1 | 0 | 1
O=C(Nc1ccc(N2CCN(C(=O)c3ccccc3)CC2)cc1)c1ccc(Br)o1 | 0 | -4 | -1 | -1 | -1 | -1
COCC(=O)Nc1ccc2c(c1)[C@@H]1C[C@H](CC(=O)OC)O[C@H](CO)[C@@H]1O2 | -3 | -2 | -1 | 0 | 4.6* | 0
COc1ccc(O)cc1 | -1 | 0 | -1 | 0 | 4.5* | 0
O=C(CN1CCN(Cc2ccccc2Cl)C1=O)NCc1cccnc1 | -4 | -1 | -2 | -1 | 6.0* | 1
O=c1oc2ccccc2cc1-c1nc(-c2cccs2)cs1 | 7 | 6.1* | 0.9* | 1 | 2 | 4
CCSc1ccc(/C(N)=N/OC(=O)c2cccs2)cn1 | 4 | 2 | 0 | 3.9* | 2 | 6
CCOc1ccccc1NC(=S)N(CCC(C)C)C1CCN(C(C)=O)CC1 | -2 | 1 | -1 | 0 | 4.7* | 2
Oc1ccc(-c2csc(Nc3cccc4ccccc34)n2)cc1O | -1 | 1 | 2.1* | 0 | 2 | 4
O=C(Nc1ccc2oc(-c3ccncc3)nc2c1)c1ccc2c(c1)OCCO2 | 0 | -2 | -3 | 0 | 5.7* | 0
O=C(O)c1ccc2c(c1)SC1=NS(=O)(=O)CCN12 | -1 | -1 | -1 | 0 | 0 | 4
COc1cccc(NC(=O)Cn2c(=O)oc3ccccc32)c1 | -3 | -2 | -1 | 0 | 0 | 1
Cc1cccc(C(=O)NCC(=O)N(C)Cc2nc3ccccc3c(=O)[nH]2)c1 | -2 | 0 | -1 | -1 | 0 | 1
Cc1ccc2[nH]c(O)c(N=Nc3ccccc3[N+](=O)[O-])c2c1 | -2 | 3 | 0 | 1 | 1 | 3
SMILES | SMARCA2 act | hcDAF-12 act | ssDAF-12 act | DAX1 inh-1 | DAX1 inh-2 | hgDAF-12 ag
Cc1ccc(S(=O)(=O)N(C)c2ccc(C(=O)NCC(c3ccccc3)N3CCCC3)cc2)cc1 (stereo unspecified) | 3 | -1 | -1 | 4.0* | 3 | 0
C/C(=N/NC(=O)c1ccc(C)s1)c1cccc(NC(=O)c2ccoc2C)c1 | 4 | -1 | -1 | 1 | 0 | 4
CC1CCCCC1NC(=O)COC(=O)C12CC3CC(CC(Cl)(C3)C1)C2 (stereo unspecified) | -3 | 0 | -2 | 0 | 6.0* | 2
C[C@@H]1COc2cc(N3CCCC3)ccc2S(=O)(=O)N1 | 0 | 1 | -1 | 0 | · | 0
CCn1c(Cc2cccs2)nnc1SCC(=O)Nc1cccc2ccccc12 | 0 | -1 | -1 | 0 | · | 0
COc1ccc(-n2c(SCC(=O)Nc3ccc(Oc4ccccc4)cc3)nnc2-c2cccnc2)cc1 | -5 | -2 | -2 | -1 | · | 2
COC(=O)c1ccc(-c2nc(O)c(C)s2)cc1 | 1 | -1 | -1 | -1 | 0 | -2
CCc1c(-c2ccc(F)cc2F)ncn1CCc1ccccc1OC | 4 | -2 | -2 | 0 | · | -1
COc1ccc(N=Cc2oc3ccc4ccccc4c3c2O)cc1 | 3 | 3 | 1.2* | 2 | 0 | 5
CCCCN(C)C(=O)Cn1nc(Cc2ccncc2)c2ccccc2c1=O | 0 | -2 | -1 | 0 | 15* | -1
Nc1nc2ccc(Cl)cc2[nH]1 | 1 | 2 | 0 | 0 | -1 | 0
COc1cc(C2Nc3ccccc3C(=O)N2c2ccc3c(c2)OCCO3)ccc1OCC(C)C (stereo unspecified) | 7 | 5 | 0 | 2 | -3 | 12*
NS(=O)(=O)c1ccc(NCC2COc3ccccc3O2)c([N+](=O)[O-])c1 (stereo unspecified) | -1 | 4 | 0 | 0 | 0 | 11*
CCCNC(=O)N1CC[C@H]2[C@@H]1c1cc(-c3ccc(F)cc3)ccc1N(C)[C@H]2CO | -6 | 0 | -1 | -1 | · | -2
CCOc1ccc2nc(C(C)O)[nH]c2c1 (stereo unspecified) | 2 | 0 | 0 | 0 | 4 | 1
COC(=O)[C@]12C[C@H](CC(=O)NCC34CC5CC(CC(C5)C3)C4)C(=O)N(Cc3ccco3)C1=C[C@H](C(C)(C)C)O[C@@H]2C | 0 | -4 | -2 | -1 | · | -1
COC(=O)[C@]12C[C@H](CC(=O)N3CCCCC3)C(=O)N(Cc3ccccc3)C1=C[C@H](C1CCCC1)O[C@@H]2C | -6 | -2 | -1 | 0 | · | -1
COc1ccc(N2C(=O)c3n[nH]c(C)c3C2c2ccccc2)cc1 (stereo unspecified) | 0 | -1 | 0 | 1 | · | 2
CCn1c(COc2ccc(C)cc2)nnc1SCC(=O)Nc1ccccc1-c1ccccc1 | -4 | -2 | -2 | -2 | · | -3
CCCCC(=O)Nc1ccc(C(=O)Nc2nnc(COC)s2)cc1 | 7.8* | 0 | -2 | 0 | 1 | -3
Cn1c(SCC(=O)NCCc2ccccc2)ncc(C(=O)Nc2ccc(F)cc2)c1=O | -2 | 3 | 0.9* | 2 | 0 | 2
Cc1nc(C(=O)NCC(=O)c2ccc(Cl)cc2)c(C(F)(F)F)o1 | -3 | -1 | 1.6* | 0 | 0 | -1
CCCCOc1ccc(C(=O)NC2CCCCN(C)C2=O)cc1 (stereo unspecified) | 2 | -1 | -1 | -1 | · | 6
O=C(O)Cc1c[nH]c2ccccc12 | 2 | 3 | -1 | 0 | 1 | -4

High-throughput results as filed in PubChem BioAssay.
